# Data: PubChem BioAssay AID2810 (NMMLSC, 2010)
# Out of some 1,200 compounds screened, about 65 (5%) were called active.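 The calls were made as follows: active = at either tested dose, response and 90th-percentile vesicle-stain brightness of CD8 cells under set limits and under 9% cells vesicle-bound; inactive = the rest.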 This excerpt belongs to a sample that is enriched for actives.
# Assay: modulators of CD8 T cell-vesicle binding, confirmation, cherry-picked primary hits, two concentrations (AID 2810);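 also: lower values mean blocking of vesicle binding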;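 as to percent response (vesicle binding): ratio of mean FL2 vesicle stain of CD8+ cells to that row's control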
# Settings: 2C CD8+ T cell-vesicle binding, flow cytometry; for double positive events: CD8+/vesicle+ events
# [1] = at 15.4 µM, stronger effect = lower value
Compound,double positive events (at 7.7 µM) [%],double positive events [1] [%],percent response (vesicle binding) [1],"percent response (vesicle binding) (response, at 7.7 µM) [%]"
COc1cccc(C(=O)O[C@@H]2[C@H](Cc3ccccc3)NS(=O)(=O)[C@H]3C[C@@H]4C=C[C@]23O4)c1,30,18.9,180% (inactive),197
COc1ccc(C(=O)O)cc1S(=O)(=O)Nc1cccc(C)c1,14.1,17.7,296% (inactive),181
O=C(N/N=C/c1ccc(OCc2ccccc2)cc1)c1cccs1,12.1,18.5,272% (inactive),428
O=C(CN1C(=O)C2CCCN2C(=O)c2ccccc21)Nc1ccccc1-n1cccc1 (configuration not stated),5.8,12.2,354% (inactive),425
COc1ccc(C(=O)CSc2nnc(CNC(=O)c3ccc(OC)c(OC)c3)n2C)cc1,7.6,15.6,136% (inactive),300
CCn1nc(C(=O)NCCc2ccc3c(c2)OCCO3)c2ccccc2c1=O,9.8,15.2,173% (inactive),148
CCN1CCN(c2ccc(S(=O)(=O)N3CCCCC3)cc2NC(=O)c2cccc(C)c2[N+](=O)[O-])CC1,31.1,37.1,238% (inactive),406
COc1ccc(NCC(O)Cn2c(C)c(C)c3ccccc32)cc1 (configuration not stated),11.5,16.3,63.6% (inactive),101
O=C(NN1C(=O)C2C3C=CC([C@H]4CC34)[C@@H]2C1=O)c1ccc(Br)cc1 (some centres not stated),33.5,31.2,590% (inactive),1000
CCc1ccccc1NC(=O)NCc1ccc2c(c1)OCO2,17.2,20,361% (inactive),479
COc1ccc(CCCC(=O)NC(C)c2ccccc2)cc1 (configuration not stated),12.2,15.2,93.8% (inactive),104
O=C(c1ccc(Cl)cc1)N1CCC(C(=O)N2CCN(c3ncccn3)CC2)CC1,27.3,6.4,173% (inactive),114
Cc1c(NS(=O)(=O)CC23CCC(CC2=O)C3(C)C)c(=O)n(-c2ccccc2)n1C (configuration not stated),14.2,1.9,37.7% (active),260
COc1cc(F)c(C2=CC(=O)C[C@H](c3ccc(F)cc3)C2)cc1F,24.2,13.4,170% (inactive),320
CCCc1nnc(NC(=O)CCC(=O)N2CCC(Cc3ccccc3)CC2)s1,11.7,25.7,200% (inactive),291
COc1cc(Cl)c(S(=O)(=O)n2cnc(C)c2)cc1Cl,9.6,9.7,141% (inactive),151
C/C(=N\Nc1nc2ccccc2[nH]1)c1cc2ccccc2o1,14.4,31.4,271% (inactive),266

Compound,double positive events (at 7.7 µM) [%],double positive events [1] [%],percent response (vesicle binding) [1],"percent response (vesicle binding) (response, at 7.7 µM) [%]"
COc1ccc(C(=O)N2CCN(c3ccc(NC(=O)Cc4ccccc4)cc3)CC2)cc1,25.4,23.5,291% (inactive),635
O=C(O)C1CCC(Cn2c(SCc3cc(=O)n4cc(Cl)ccc4n3)nc3ccsc3c2=O)CC1 (configuration not stated),29.3,9,76.3% (inactive),339
CCCNC(=O)c1nc2ncc(Br)cn2n1,15.3,1,43% (active),231
COc1ccc([C@H]2CC(=O)C=C(c3ccc4c5c(cccc35)CC4)C2)cc1,6.5,29.8,626% (inactive),271
Cc1ccc(S(=O)(=O)Nc2c3ccccc3nc(=O)n2-c2ccccc2)cc1,21.4,7.9,50.6% (active),180
O=C(c1ccc(Cn2c(=S)[nH]c3ccccc3c2=O)cc1)N1CCN(c2ccccn2)CC1,8.9,7,222% (inactive),465
Cc1ccsc1C(=O)OCC(=O)N1CCN(c2ccccc2)CC1,17.9,27,263% (inactive),143
COc1ccc([C@H]2CC(=O)C=C(c3c(C)cc(C)cc3C)C2)cc1,12.5,5.7,49.9% (active),132
CS(=O)(=O)c1cccc(-c2csc(N3CCC(C(N)=O)CC3)n2)c1,18.3,37.8,182% (inactive),192
Cc1ccc(S(=O)(=O)N(C)CC(=O)Nc2nc3ccccc3s2)cc1,30.7,26.8,351% (inactive),371
Cc1cc(C)cc(NC(=O)C(=O)NCCCN2CCCC2=O)c1,10,9.4,138% (inactive),150
O=C(Nc1ccccc1C(=O)OCC(=O)c1c[nH]c2ccccc12)c1ccco1,19.2,23.2,289% (inactive),174
O=C(NCCO)/C(=C\c1ccc(Br)cc1)NC(=O)c1cccs1,6.9,24.7,683% (inactive),70.4
CC(C)(C)C(=O)Nc1ccc2c(c1)OCCOCCOc1cc(NC(=O)C(C)(C)C)ccc1OCCOCCO2,22.2,25.5,251% (inactive),910
CCOc1ccc(CCNC(=O)c2cccc(-n3cnnn3)c2)cc1OCC,7.9,4.2,39.3% (active),237
COc1ccc(-c2cc(CNS(=O)(=O)c3ccc(NC(C)=O)cc3)on2)cc1,23.7,2.2,18.8% (active),277
